Screens from PubChem.
Compounds with a hit are over-represented: about 6% of the library has one in this group of screens.
D3 ag = activates the human D3 dopamine receptor; max activation, %; P35462; D3R DiscoveRx beta-arrestin cells, luminescence, 90 min; 410,000 compounds, 0.58% hits; in the data active = max activation above about 30%
Target sequence (P35462 whole entry, looked up): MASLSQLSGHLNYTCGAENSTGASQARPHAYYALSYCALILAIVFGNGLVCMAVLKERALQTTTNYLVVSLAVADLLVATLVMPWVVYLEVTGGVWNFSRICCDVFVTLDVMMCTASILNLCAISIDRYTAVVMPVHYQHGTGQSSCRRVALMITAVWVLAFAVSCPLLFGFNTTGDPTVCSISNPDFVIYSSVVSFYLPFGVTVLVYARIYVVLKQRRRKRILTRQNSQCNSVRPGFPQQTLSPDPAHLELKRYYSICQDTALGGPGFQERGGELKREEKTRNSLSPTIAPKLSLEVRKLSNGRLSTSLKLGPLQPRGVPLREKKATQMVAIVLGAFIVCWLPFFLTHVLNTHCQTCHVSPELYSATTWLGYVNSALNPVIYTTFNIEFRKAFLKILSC
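Agonist mode: compounds and dopamine controls were applied to plated cells for 90 min at 37 degrees C after an overnight attachment at 1500 cells/well. Luminescent read-out followed 30 - 60 minutes at room temperature with DiscoveRx detection reagent.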
D1 ag = human D1 receptor agonism; AID 504660; 360,000 compounds, 1% hits; activation, % at 2 µM; HEK293 T-REx D1 cells, calcium flux, agonist mode; in the data active = activation above about 30%
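Tetracycline-induced HEK293 TREx D1 cells, force-coupled to calcium signalling, were dye-loaded with a no-wash calcium kit. Compound was pin-added after a 10 s baseline. Fluorescence was read kinetically at 1 cycle/s for 180 s, with calcium rises flagged as agonism.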
D1 antagonist = blocks dopamine activation of the human D1 receptor. P21728. HEK293 TREx D1 cells, calcium flux, dopamine EC80; active compounds read low. activity change, negative = inhibition, % at 10 µM. 360,000 compounds, 3.2% hits; in the data active = activity change below about -30%
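Compound effects on dopamine-evoked calcium signalling were measured in tetracycline-induced HEK293 Trex D1 cells. Dopamine at EC80 followed a 180 s compound pre-read, and fluorescence was tracked kinetically for 180 s more.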
D1 PAM = potentiators of human D1 dopamine receptor; P21728; HEK293 TREx D1 cells, calcium flux, dopamine EC20 potentiation; potentiation, % at 10 µM; 360,000 compounds, 0.036% hits; in the data active = potentiation above about 30%
D3 antag = antagonists of human D3 dopamine receptor; AID 652054; D3R cells, DiscoveRx beta-arrestin luminescence, antagonist mode; active compounds read low; 360,000 compounds, 2.5% hits; P35462; max response, negative = inhibition, %; in the data active = max response below about -50%; inconclusive = no clear call, values can overlap the other calls
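Cells expressing the human receptor were seeded at 1500 cells/well, incubated overnight at 37 degrees C in 5% CO2, then exposed to library compounds with dopamine controls for 90 minutes at 37 degrees C before luminescent detection.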
Of the large screens only hits and unclear results are named; the others gave an inactive call.

O=C(CCN1CCN(c2ccccc2)CC1)NNC(=O)Cc1ccc(Br)cc1	D1 antagonist -38.9, D3 antag inconclusive
CC(NC(=O)C1CCN(C(=O)c2ccc(F)cc2)CC1)c1ccc(S(N)(=O)=O)cc1 (stereo unspecified)	none (no result: D1 ag, D1 antagonist, D1 PAM)
COc1ccc2c(c1)OC[C@H]1[C@H]2N2C(=O)c3cc(OC)ccc3NC(=O)[C@@]2(C)[C@H]1c1ccccc1	D3 antag -52.4
CCCN(CC1CC1)C(=S)NC(=O)c1cc(Br)ccc1Cl	none
CN(C(=S)Nc1ccccc1F)C1(c2ccccc2Cl)CCCCC1=O (stereo unspecified)	D3 ag 30.1
CCCc1c(NC(=O)Nc2ccc(F)cc2)cnn1-c1ccc(Cl)cc1	D1 antagonist -43
O=C(CCCCCCN1C(=O)c2ccccc2C1=O)N1CCC(c2ccccc2)C1 (stereo unspecified)	D1 antagonist -44
O=S(=O)(c1ccccc1)N1CCN(C2CCN(Cc3ccccc3)CC2)CC1	D3 antag inconclusive
O=C(NCc1cccs1)c1ccc(Cn2c(SCc3ccccc3)nc3cccnc32)cc1	none (no result: D3 antag)
CCOc1cccc(CN2CCCC(N3CCN(c4cccc(Cl)c4)CC3)C2)c1O (stereo unspecified)	none
CC(C)OCCCN(C)C1CCN(S(=O)(=O)c2csc(C(N)=O)c2)CC1	none
COc1ccc(-c2csc(N(CCCN(C)C)C(=O)c3ccccc3F)n2)cc1	D3 antag inconclusive
CCC1=Nc2cc(C(=O)NCc3cccnc3)ccc2Sc2ccc(C)cc21	D1 antagonist -76
CCN(CC)C(=O)C1CCCN(Cc2ccccc2)C1 (stereo unspecified)	none
CCC(Sc1nc2ccccc2c2nc(CCc3c(C)n[nH]c3C)nn12)C(=O)Nc1ccccc1F (stereo unspecified)	none (no result: D3 antag)
Fc1ccccc1-n1ncc2c1ncn1nc(COc3ccc(Cl)cc3)nc21	none (no result: D3 antag)
COc1ccccc1CNC(=O)C1CCCN(S(=O)(=O)c2ccc3c(c2)CCCN3C(C)=O)C1 (stereo unspecified)	none (no result: D3 antag)
O=S(=O)(N/N=C/c1ccc(Cl)cc1)c1ccc(Cc2ncc(C(F)(F)F)cc2Cl)s1	D3 antag -73.4 (no result: D1 antagonist)
COc1ccc(CC(=O)NCC(c2ccc(Cl)cc2)N2CCOCC2)cc1 (stereo unspecified)	D1 antagonist -43 (no result: D3 antag)
COc1cc(C2NC(=O)NC(C)=C2C(=O)OCC2CCCO2)ccc1O (stereo unspecified)	D3 ag 31
CCc1ccccc1NC(=O)CN1C(=O)COc2ccc(S(=O)(=O)N3CCCCCC3)cc21	D1 antagonist -46 (no result: D3 antag)
CC1(C)CC(C)(c2ccc(O)cc2O)N(c2ccc3ccccc3c2)C(=S)N1 (stereo unspecified)	D3 antag -62
Cc1ccc(-n2nnc3c(=O)n(CC(=O)N4CCOCC4)cnc32)cc1	D3 antag -53
Cc1ccc(NC(=S)NC(=O)C2CC2)cc1Cl	D1 antagonist -72.6
CCOc1ccc2nc(N3CCCC(C(=O)N4CCN(CC)CC4)C3)sc2c1 (stereo unspecified)	D3 antag -65
O=[N+]([O-])c1nn(-c2ccccc2)[n+]([O-])c1N1CCN(c2ccccc2F)CC1	none
COc1ccccc1N1CCN(c2nc3ccccc3n3cnnc23)CC1	none (no result: D3 antag)
O=C(O)CCC(=O)N1CCN(c2ccccn2)CC1	none
CC(C)CCCN1CCN=C1N(C)C	none
COc1ccc(Nc2cc(C)nc(NCc3ccccc3)n2)cc1	none
Cn1c(=O)c2c(ncn2CC(=O)OCC(=O)NNC(=O)c2ccc(Cl)cc2)n(C)c1=O	D3 antag -124
COc1ccc(CCNCc2ccc(OCc3ccc(Cl)nc3)c(OC)c2)cc1OC	D1 ag 59
N#CC1=C(N)S[C@@H](C(=O)c2ccc(F)cc2)[C@@H]1c1cccs1	D1 antagonist -43
Cc1c(C(=O)NCc2ccc(F)cc2)sc(=O)n1Cc1ccccc1F	none (no result: D1 ag, D1 antagonist, D1 PAM)
CCOC(=O)C1=C(CC)OC(N)=C(C#N)C1c1ccc(OC)c(C)c1OC (stereo unspecified)	none
Cc1ccc(S(=O)(=O)N(CCC(=O)NCC(c2ccccc2)N(C)C)c2ccccc2)cc1 (stereo unspecified)	none (no result: D1 ag, D1 antagonist, D1 PAM)
COc1ccc(OCC(=O)OCC(=O)NC2CC2)cc1	none
CCOC(=O)C1=C(CN2CCN(c3ccccc3OC)CC2)NC(=O)NC1c1ccccc1 (stereo unspecified)	D1 antagonist -32 (no result: D3 antag)
CN1CCN(/C(=N\O)c2nonc2N)CC1	D1 antagonist -42, D3 antag -68
COC(C)=O	none (no result: D1 ag, D1 antagonist, D1 PAM, D3 antag)
CCC(Cc1ccccc1)NC(=O)CN1C(=O)COc2ccc(S(=O)(=O)N3CCCCCC3)cc21 (stereo unspecified)	none (no result: D3 antag)
COc1ccc(NC(=O)c2ccc(CN3CCN(c4ccccc4)CC3)cc2)cc1	D3 antag inconclusive
CCOC(=O)c1c(S(=O)(=O)N2CCCC(C(=O)Nc3cc(C)ccc3OC)C2)c(C)n(C)c1C (stereo unspecified)	none (no result: D3 antag)
COc1cc(OC)c(C2CC(=O)N3CN(C)CSC3=C2C#N)cc1OC (stereo unspecified)	D1 antagonist -38
Cn1cnc([N+](=O)[O-])c1Sc1nc2ccccc2[nH]1	D3 antag -54
CCOc1ccc(NCc2cccn2-c2nnc(N3CCC(C(=O)NCCc4ccc(OC)c(OC)c4)CC3)s2)cc1	D1 antagonist -31 (no result: D3 antag)
Cc1ccccc1NC(=O)c1ccc(Cn2cc([N+](=O)[O-])cn2)o1	none
CC(C)Nc1ccc(C(CC(N)=O)NC(=O)c2ccc(Br)cc2)cc1[N+](=O)[O-] (stereo unspecified)	none
C/C(=N\NC(=O)c1ccc2c(c1)OCO2)c1ccc2c(c1)OCO2	D3 antag -55
COc1ccc(F)cc1S(=O)(=O)N1CCCC(C)C1 (stereo unspecified)	none
COCCNC(=O)C1CCCN(C(=O)c2nc3ccccc3s2)CC1 (stereo unspecified)	D3 antag inconclusive (no result: D1 ag, D1 antagonist, D1 PAM)
COc1cc2c3nnc(-c4ccc(F)cc4)c-3cn(Cc3ccccc3F)c2cc1OC	D1 antagonist -52.9
CCc1ccc(NC(=O)C(C)OC(=O)c2ccc(NS(=O)(=O)c3ccc(C)c([N+](=O)[O-])c3)cc2)cc1 (stereo unspecified)	D3 antag -53
CCOC(=O)N1CCC(NCCNC(=O)c2cccc(F)c2)CC1	D3 antag -112
C[C@H](CO)N1C[C@H](C)[C@@H](CN(C)C(=O)NC2CCCCC2)Oc2c(NS(=O)(=O)c3ccc(F)cc3)cccc2C1=O	D3 ag 31 (no result: D1 ag, D1 antagonist, D1 PAM)
COC(=O)c1ccc(/C=C(\C#N)C(=O)NC(C)c2ccccc2)cc1 (stereo unspecified)	D3 antag -56
CC(CN1CCOCC1)OC(=O)/C=C/c1ccccc1 (stereo unspecified)	none (no result: D1 antagonist)
CCOC(=O)c1cc(S(=O)(=O)NCc2ccc(OC)cc2)[nH]n1	none (no result: D3 antag)
CCC1CCCCN1CCCNC(=O)c1cc2c(=O)[nH]c3ccccc3c2n1C (stereo unspecified)	none
COc1ccc(N(C(=O)Cc2cccs2)C(C(=O)NC2CCCC2)c2ccncc2)cc1OC (stereo unspecified)	none
Cc1ccsc1C1NC(=O)c2c(sc3c2CCN(C)C3)N1 (stereo unspecified)	D3 antag inconclusive
O=C(COc1ccc2ccc(=O)oc2c1)Nc1ccc(CCO)cc1	D1 antagonist -49
Cc1nc2nc(NC(=O)C(C)(C)C)[nH]n2c(=O)c1Cc1ccccc1	none (no result: D3 antag)
COc1ccccc1CCC(=O)OCC(=O)c1c(N)n(CC(C)C)c(=O)n(C)c1=O	D3 ag 31
